# PubChem BioAssay (Tox21)
# Records with an inconclusive call do not appear. Where a call stands in place of a potency, no number is given. Activity calls are given as the source filed them. Calls come from the whole dose curve; as a rule, active = well fitted cell-killing curve with a large enough effect in the repeat runs; inconclusive = weak or mixed curves, or effect the other way; inactive = flat fitted curve, though single readings scatter.
# Key:
# [1] = cAMP Responsive Elements (CRE) small molecule antagonists, cell-based qHTS assay: qHTS cell viability counter screen (AID 2060913); note: nearly all actives have a fitted effect of over 40% in size
# Procedure, shortened: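 CRE-bla HEK293T cells (2,000/well, 18 h) given compound plus NKH477 0.25 uM final for 3 h at 37C; viability counter-screen by CellTiter-Glo luminescence in same wells after 30 min.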
# [2] = cAMP Responsive Elements (CRE) small molecule agonists, cell-based qHTS assay: qHTS cell viability counter screen (AID 2060914); note: nearly all actives have a fitted effect of over 50% in size
# Procedure, shortened: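 In the same wells as the reporter read, viability of CRE-bla HEK 293T cells was quantified by CellTiter-Glo luminescence after a 3 h compound exposure.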
SMILES,Potency [1],Potency [2]
CC(C)=CC1C(C(=O)OCc2coc(Cc3ccccc3)c2)C1(C)C (configuration not stated),inactive,inactive
c1ccc(OP(Oc2ccccc2)Oc2ccccc2)cc1,inactive,inactive
CN(C1CCCCC1)C1CCCCC1,inactive,inactive
CN1C(=O)CN=C(c2ccccc2)c2cc([N+](=O)[O-])ccc21,inactive,inactive
NC(=O)C(Cl)(Cl)Cl,inactive,inactive
CC(C)C#N,inactive,inactive
